# Laboratory results as given in publication PMC7862700, “An all-to-all approach to the identification of sequence-specific readers for epigenetic DNA modifications on cytosine”.
# What was measured:
# Assay in all cases: DAPPL (digital affinity profiling via proximity ligation, sequencing); 10 mM Tris-HCl pH 7.5, 50 mM NaCl, 1 mM DTT, 4% glycerol, room temperature, 30 min; GST-TFs on glutathione beads, 16-mer random dsDNA library, 0.1% formaldehyde crosslink after washing; high values mean tight binding
# [1] = molecular target: T1, FLI1 (Homo sapiens, UniProt Q01543 1-452); details: protein: recombinant; tags: N-terminal GST; dsDNA, one strand shown
# T1 sequence: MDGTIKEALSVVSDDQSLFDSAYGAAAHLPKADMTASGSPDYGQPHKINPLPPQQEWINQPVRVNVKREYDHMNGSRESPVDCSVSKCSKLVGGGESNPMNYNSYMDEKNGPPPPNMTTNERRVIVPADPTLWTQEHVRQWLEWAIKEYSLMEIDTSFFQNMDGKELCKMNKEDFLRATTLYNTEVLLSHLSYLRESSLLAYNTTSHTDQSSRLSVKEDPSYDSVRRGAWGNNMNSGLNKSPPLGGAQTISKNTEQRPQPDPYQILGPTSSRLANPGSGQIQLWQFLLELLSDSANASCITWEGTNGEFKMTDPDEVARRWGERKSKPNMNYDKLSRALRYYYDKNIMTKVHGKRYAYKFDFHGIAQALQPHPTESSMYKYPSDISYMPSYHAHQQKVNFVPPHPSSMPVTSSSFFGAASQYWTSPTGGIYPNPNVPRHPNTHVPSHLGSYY
# Method in brief: (§1)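 Each value of binding signal is a hexamer's read frequency for a factor divided by the same hexamer's frequency in the tag-only sample. Barcoded, bead-captured GST fusions of human transcription factors made in yeast were pooled with that sample and incubated with 200 nmole of a random double-stranded 16-mer DNA library in Tris/NaCl/DTT/glycerol buffer at room temperature for 30 min. Washing, 0.1% formaldehyde crosslinking, proximity ligation, PCR and Illumina NextSeq500 sequencing followed.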
# [2] = molecular target: T2, ELK1 (Homo sapiens, UniProt P19419 1-428); details: protein: recombinant; tags: N-terminal GST; dsDNA, one strand shown
# T2 sequence: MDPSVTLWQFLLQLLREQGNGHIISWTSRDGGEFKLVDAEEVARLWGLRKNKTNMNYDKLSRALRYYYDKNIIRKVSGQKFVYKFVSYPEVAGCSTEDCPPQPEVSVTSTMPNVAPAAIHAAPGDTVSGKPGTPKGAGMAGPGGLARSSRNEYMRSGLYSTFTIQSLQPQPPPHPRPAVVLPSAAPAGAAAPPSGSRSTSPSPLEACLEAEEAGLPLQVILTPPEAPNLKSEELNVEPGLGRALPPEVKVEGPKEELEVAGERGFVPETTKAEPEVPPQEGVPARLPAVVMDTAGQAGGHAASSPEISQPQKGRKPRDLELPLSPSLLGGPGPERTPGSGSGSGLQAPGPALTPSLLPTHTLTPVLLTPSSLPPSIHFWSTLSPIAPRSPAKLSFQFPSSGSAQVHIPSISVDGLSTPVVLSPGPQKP
# Method in brief: as §1
# [3] = molecular target: T3, GABPA (Homo sapiens, UniProt Q06546 1-454); details: protein: recombinant; tags: N-terminal GST; dsDNA, one strand shown
# T3 sequence: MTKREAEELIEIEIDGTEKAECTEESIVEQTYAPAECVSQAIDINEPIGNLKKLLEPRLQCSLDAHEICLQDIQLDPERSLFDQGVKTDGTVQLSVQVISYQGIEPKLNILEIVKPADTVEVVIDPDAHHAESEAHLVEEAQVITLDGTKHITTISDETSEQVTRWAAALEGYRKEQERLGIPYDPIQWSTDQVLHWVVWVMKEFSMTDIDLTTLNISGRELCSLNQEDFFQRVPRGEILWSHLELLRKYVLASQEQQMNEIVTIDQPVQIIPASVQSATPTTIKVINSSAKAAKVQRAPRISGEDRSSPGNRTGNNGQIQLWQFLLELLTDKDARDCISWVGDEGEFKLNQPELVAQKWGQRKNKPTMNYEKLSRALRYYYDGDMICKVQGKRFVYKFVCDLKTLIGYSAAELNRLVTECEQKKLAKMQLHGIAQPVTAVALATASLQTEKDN
# Method in brief: as §1
# [4] = molecular target: T4, ERG (Homo sapiens, UniProt P11308 1-479); details: protein: recombinant; tags: N-terminal GST; dsDNA, one strand shown
# T4 sequence: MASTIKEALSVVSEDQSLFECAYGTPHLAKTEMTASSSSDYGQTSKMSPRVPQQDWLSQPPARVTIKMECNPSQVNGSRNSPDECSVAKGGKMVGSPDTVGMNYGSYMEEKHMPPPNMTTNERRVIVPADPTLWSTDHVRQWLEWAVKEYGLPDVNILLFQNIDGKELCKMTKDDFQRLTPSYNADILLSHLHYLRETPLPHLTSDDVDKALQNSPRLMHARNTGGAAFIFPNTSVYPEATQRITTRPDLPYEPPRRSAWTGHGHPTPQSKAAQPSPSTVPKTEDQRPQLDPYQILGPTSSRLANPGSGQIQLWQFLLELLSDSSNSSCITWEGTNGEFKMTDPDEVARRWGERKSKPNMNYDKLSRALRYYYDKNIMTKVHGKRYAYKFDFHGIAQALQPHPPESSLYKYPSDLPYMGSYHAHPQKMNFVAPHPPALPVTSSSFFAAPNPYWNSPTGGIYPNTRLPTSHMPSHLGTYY
# Method in brief: as §1
# [5] = molecular target: ELF1 (Homo sapiens, UniProt P32519 1-619); details: protein: recombinant; tags: N-terminal GST; dsDNA, one strand shown
# Chain of ELF1 (P32519 whole entry): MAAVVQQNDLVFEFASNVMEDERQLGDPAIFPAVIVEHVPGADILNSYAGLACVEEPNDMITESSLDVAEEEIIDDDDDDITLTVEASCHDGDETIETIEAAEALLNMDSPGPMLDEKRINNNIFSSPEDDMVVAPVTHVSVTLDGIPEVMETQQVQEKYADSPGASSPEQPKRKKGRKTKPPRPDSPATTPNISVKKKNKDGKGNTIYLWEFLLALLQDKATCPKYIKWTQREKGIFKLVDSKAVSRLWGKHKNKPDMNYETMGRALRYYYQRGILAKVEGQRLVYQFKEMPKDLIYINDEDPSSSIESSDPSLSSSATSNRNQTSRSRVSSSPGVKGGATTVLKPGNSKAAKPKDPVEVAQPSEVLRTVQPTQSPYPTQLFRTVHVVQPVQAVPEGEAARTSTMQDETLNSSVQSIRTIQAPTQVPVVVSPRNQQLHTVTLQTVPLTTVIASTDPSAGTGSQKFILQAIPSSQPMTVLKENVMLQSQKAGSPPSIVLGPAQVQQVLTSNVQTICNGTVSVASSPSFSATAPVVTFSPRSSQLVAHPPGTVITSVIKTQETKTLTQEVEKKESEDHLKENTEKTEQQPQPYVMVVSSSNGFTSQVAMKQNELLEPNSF
# Method in brief: as §1
# [6] = molecular target: T5, EHF (Homo sapiens, UniProt Q9NZC4 1-300); details: protein: recombinant; tags: N-terminal GST; dsDNA, one strand shown
# T5 sequence: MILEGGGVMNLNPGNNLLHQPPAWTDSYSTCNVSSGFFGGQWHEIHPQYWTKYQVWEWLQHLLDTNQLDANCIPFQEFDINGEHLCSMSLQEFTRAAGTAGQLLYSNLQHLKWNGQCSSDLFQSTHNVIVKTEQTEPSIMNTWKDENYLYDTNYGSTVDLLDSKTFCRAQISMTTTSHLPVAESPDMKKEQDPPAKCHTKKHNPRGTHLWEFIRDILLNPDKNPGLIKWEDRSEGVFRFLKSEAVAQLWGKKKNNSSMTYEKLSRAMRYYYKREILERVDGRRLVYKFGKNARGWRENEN
# Method in brief: as §1
# [7] = molecular target: SPI1 (Homo sapiens, UniProt P17947 1-270); details: protein: recombinant; tags: N-terminal GST; dsDNA, one strand shown
# Method in brief: as §1
# [8] = molecular target: SPIB (Homo sapiens, UniProt Q01892 1-262); details: protein: recombinant; tags: N-terminal GST; dsDNA, one strand shown
# Chain of SPIB (Q01892 whole entry): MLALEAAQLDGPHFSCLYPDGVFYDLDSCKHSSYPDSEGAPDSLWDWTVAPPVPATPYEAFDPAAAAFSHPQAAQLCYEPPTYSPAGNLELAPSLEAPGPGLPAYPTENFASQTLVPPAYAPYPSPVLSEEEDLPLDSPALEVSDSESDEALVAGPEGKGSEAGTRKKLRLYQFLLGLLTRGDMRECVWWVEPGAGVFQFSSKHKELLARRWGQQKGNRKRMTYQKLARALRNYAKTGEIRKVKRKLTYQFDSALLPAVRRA
# Method in brief: as §1
# [9] = molecular target: T6, ELK3 (Homo sapiens, UniProt P41970 1-407); details: protein: recombinant; tags: N-terminal GST; dsDNA, one strand shown
# T6 sequence: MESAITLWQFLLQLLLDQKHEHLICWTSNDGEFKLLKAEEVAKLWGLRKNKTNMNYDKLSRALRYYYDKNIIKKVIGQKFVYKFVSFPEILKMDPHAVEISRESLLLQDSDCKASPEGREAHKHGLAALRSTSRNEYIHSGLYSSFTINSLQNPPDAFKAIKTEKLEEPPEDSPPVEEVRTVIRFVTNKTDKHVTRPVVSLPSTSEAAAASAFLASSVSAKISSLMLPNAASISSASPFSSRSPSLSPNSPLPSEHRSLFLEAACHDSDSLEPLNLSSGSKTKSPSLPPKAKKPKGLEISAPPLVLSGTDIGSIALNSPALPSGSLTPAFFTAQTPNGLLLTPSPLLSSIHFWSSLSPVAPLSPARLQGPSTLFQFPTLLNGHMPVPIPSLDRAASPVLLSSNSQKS
# Method in brief: as §1
# [10] = molecular target: T7, FEV (Homo sapiens, UniProt Q99581 1-238); details: protein: recombinant; tags: N-terminal GST; dsDNA, one strand shown
# T7 sequence: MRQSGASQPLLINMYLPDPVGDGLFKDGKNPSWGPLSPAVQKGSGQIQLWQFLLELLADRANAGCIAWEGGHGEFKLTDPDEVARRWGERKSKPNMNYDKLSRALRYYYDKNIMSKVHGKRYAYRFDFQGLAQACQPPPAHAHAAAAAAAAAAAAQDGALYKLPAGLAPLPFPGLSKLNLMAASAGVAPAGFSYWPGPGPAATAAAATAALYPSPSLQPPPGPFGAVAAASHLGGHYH
# Method in brief: as §1
# [11] = molecular target: ETV5 (Homo sapiens, UniProt P41161 1-510); details: protein: recombinant; tags: N-terminal GST; dsDNA, one strand shown
# Chain of ETV5 (P41161 whole entry): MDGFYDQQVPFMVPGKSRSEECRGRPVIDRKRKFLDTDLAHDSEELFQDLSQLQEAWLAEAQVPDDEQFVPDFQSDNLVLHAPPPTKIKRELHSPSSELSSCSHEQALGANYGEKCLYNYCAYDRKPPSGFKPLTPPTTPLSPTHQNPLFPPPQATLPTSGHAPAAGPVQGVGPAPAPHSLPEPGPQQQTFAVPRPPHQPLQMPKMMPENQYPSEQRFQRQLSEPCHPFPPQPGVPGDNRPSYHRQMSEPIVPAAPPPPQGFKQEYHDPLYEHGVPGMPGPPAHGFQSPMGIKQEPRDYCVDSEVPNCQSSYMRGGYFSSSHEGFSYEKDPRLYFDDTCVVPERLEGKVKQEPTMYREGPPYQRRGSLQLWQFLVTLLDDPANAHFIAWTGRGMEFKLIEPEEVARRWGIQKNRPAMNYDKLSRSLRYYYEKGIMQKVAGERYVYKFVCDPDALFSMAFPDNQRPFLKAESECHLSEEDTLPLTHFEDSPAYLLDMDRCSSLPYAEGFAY
# Method in brief: as §1
# [12] = molecular target: HSF1 (Homo sapiens, UniProt Q00613 1-529); details: protein: recombinant; tags: N-terminal GST; chain copies: 3; dsDNA, one strand shown
# Chain of HSF1 (Q00613 whole entry): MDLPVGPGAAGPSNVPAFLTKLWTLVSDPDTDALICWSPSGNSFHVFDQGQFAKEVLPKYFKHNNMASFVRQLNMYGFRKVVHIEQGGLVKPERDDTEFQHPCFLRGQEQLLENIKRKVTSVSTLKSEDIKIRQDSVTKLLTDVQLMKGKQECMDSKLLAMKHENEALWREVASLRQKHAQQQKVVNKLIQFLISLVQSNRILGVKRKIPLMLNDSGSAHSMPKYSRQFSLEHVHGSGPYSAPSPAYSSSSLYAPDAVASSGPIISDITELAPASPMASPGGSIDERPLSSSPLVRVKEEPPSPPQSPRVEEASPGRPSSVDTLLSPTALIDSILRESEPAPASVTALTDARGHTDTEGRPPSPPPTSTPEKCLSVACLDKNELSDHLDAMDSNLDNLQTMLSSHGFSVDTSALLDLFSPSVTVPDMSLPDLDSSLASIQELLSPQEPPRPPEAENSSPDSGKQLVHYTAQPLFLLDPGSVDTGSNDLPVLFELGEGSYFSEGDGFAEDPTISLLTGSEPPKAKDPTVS
# Method in brief: as §1
# [13] = molecular target: T8, SPIC (Homo sapiens, UniProt Q8N5J4 1-248); details: protein: recombinant; tags: N-terminal GST; dsDNA, one strand shown
# T8 sequence: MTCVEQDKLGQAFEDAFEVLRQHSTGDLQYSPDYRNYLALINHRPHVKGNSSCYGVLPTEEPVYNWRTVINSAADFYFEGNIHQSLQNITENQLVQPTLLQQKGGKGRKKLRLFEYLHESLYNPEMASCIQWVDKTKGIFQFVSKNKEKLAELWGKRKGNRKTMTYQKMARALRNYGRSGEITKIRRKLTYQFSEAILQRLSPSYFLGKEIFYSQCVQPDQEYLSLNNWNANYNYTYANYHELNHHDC
# Method in brief: as §1
# [14] = molecular target: ELF4 (Homo sapiens, UniProt Q99607 1-663); details: protein: recombinant; tags: N-terminal GST; dsDNA, one strand shown
# Chain of ELF4 (Q99607 whole entry): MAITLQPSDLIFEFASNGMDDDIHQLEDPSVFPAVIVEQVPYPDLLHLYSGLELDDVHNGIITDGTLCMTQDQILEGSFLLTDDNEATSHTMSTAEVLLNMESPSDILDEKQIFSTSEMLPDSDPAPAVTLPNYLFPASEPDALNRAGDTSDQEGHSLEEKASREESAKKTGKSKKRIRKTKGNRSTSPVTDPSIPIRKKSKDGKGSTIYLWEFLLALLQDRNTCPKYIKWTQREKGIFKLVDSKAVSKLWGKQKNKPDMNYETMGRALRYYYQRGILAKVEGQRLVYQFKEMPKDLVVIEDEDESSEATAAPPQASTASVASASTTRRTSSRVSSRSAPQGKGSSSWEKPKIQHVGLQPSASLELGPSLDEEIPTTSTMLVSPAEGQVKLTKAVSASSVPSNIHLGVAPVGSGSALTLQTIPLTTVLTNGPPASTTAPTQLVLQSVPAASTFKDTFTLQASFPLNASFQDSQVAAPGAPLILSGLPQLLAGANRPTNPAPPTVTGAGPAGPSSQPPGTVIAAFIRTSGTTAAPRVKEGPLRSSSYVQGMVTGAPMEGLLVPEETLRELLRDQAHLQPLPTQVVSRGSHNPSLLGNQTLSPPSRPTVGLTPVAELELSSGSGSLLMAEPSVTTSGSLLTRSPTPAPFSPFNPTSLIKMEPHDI
# Method in brief: as §1
# [15] = molecular target: T9, ELK4 (Homo sapiens, UniProt P28324-2 1-405); details: protein: recombinant; tags: N-terminal GST; dsDNA, one strand shown
# T9 sequence: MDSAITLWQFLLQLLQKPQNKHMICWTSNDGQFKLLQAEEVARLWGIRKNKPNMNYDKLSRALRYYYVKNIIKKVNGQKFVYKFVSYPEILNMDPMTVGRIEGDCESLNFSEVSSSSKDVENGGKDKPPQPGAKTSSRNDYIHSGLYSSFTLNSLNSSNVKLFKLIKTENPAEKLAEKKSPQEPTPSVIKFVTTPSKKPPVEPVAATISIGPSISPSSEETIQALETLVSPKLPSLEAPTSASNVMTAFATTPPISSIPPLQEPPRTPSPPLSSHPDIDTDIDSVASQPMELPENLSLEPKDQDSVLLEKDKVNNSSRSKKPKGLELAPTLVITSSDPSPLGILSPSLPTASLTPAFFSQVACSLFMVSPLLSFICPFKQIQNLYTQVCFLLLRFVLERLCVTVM
# Method in brief: as §1
# [16] = molecular target: T10, ETV2 (Homo sapiens, UniProt O00321 1-342); details: protein: recombinant; tags: N-terminal GST; dsDNA, one strand shown
# T10 sequence: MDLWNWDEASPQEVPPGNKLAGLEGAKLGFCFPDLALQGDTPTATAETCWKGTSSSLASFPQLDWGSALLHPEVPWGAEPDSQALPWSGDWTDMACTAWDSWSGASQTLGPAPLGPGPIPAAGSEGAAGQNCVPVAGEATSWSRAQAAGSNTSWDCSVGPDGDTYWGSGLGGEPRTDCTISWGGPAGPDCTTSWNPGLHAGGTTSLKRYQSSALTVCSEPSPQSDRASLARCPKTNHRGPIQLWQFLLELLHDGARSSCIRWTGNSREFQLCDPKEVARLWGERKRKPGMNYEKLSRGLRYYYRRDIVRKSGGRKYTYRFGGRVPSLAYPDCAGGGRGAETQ
# Method in brief: as §1
# [17] = molecular target: T11, ELF3 (Homo sapiens, UniProt P78545 1-371); details: protein: recombinant; tags: N-terminal GST; dsDNA, one strand shown
# T11 sequence: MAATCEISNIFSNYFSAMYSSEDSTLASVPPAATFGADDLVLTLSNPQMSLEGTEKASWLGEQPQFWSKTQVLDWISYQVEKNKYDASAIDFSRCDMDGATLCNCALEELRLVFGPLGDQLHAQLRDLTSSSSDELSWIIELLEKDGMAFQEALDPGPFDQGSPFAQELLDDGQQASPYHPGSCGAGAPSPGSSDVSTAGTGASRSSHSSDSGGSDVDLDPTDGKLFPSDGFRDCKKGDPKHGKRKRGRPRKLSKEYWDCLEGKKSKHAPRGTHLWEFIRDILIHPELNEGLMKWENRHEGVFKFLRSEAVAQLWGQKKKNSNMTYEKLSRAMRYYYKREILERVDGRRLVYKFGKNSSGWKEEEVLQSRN
# Method in brief: as §1
# [18] = molecular target: CRX (Homo sapiens, UniProt O43186 1-299); details: protein: recombinant; tags: N-terminal GST; dsDNA, one strand shown
# Chain of CRX (O43186 whole entry): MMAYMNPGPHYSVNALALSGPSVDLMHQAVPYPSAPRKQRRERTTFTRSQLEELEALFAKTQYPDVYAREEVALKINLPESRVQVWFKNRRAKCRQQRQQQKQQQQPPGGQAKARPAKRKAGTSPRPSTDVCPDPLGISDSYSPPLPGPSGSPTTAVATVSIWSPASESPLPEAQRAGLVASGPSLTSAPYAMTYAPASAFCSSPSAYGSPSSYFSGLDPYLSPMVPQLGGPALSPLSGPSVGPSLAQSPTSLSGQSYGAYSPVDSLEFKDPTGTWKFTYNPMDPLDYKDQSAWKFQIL
# Method in brief: as §1
# [19] = molecular target: ETV1 (Homo sapiens, UniProt P50549 1-477); details: protein: recombinant; tags: N-terminal GST; dsDNA, one strand shown
# Chain of ETV1 (P50549 whole entry): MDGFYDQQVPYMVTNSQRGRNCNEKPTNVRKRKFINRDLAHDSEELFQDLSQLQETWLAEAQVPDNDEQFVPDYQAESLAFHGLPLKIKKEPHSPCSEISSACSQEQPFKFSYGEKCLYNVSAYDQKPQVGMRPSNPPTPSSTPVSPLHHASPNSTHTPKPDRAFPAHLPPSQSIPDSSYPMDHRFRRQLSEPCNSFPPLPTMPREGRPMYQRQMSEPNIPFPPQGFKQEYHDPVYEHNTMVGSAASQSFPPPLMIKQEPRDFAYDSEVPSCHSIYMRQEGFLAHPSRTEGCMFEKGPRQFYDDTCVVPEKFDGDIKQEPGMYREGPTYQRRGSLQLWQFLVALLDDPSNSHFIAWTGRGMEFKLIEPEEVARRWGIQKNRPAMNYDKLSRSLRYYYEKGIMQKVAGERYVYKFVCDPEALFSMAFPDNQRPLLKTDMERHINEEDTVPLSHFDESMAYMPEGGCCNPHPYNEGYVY
# Method in brief: as §1
sequence,measurement,setting,value
CTATGC,binding signal,[1],"1.41 fold enrichment (6-mer frequency, TF over GST control)"
same,binding signal,[2],"1.56 fold enrichment (6-mer frequency, TF over GST control)"
same,binding signal,[3],"1.53 fold enrichment (6-mer frequency, TF over GST control)"
same,binding signal,[4],"1.39 fold enrichment (6-mer frequency, TF over GST control)"
same,binding signal,[5],"1.47 fold enrichment (6-mer frequency, TF over GST control)"
same,binding signal,[6],"1.31 fold enrichment (6-mer frequency, TF over GST control)"
same,binding signal,[7],"1.38 fold enrichment (6-mer frequency, TF over GST control)"
same,binding signal,[8],"1.48 fold enrichment (6-mer frequency, TF over GST control)"
same,binding signal,[9],"1.4 fold enrichment (6-mer frequency, TF over GST control)"
same,binding signal,[10],"1.36 fold enrichment (6-mer frequency, TF over GST control)"
same,binding signal,[11],"1.38 fold enrichment (6-mer frequency, TF over GST control)"
same,binding signal,[12],"1.28 fold enrichment (6-mer frequency, TF over GST control)"
same,binding signal,[13],"1.54 fold enrichment (6-mer frequency, TF over GST control)"
same,binding signal,[14],"1.48 fold enrichment (6-mer frequency, TF over GST control)"
same,binding signal,[15],"1.38 fold enrichment (6-mer frequency, TF over GST control)"
same,binding signal,[16],"1.55 fold enrichment (6-mer frequency, TF over GST control)"
same,binding signal,[17],"1.2 fold enrichment (6-mer frequency, TF over GST control)"
same,binding signal,[18],"1.15 fold enrichment (6-mer frequency, TF over GST control)"
same,binding signal,[19],"1.55 fold enrichment (6-mer frequency, TF over GST control)"
